Measured values taken from PubChem BioAssay (NCATS).
Records with an inconclusive call do not appear. The source made the active and inactive calls. Calls come from the whole dose curve; as a rule, active = well fitted curve in the direction sought with a large enough effect; inconclusive = small, poorly fitted or top-dose-only effect, or another doubt; inactive = no such curve, though single readings can be large; an effect the other way counts as inactive or inconclusive.

How the values were obtained:
[1] = qHTS of pediatric cancer cell lines to identify multiple opportunities for drug repurposing: Primary screen for Rh30 cells (AID 1347107); note: nearly all actives have a fitted effect of over 75% in size
Outline: (§1)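 Cells (500-1,000/well) in growth media were settled 5 h at 37 degrees C, then given compounds for 48 h. Viability was read as CellTiter-Glo luminescence. Primary runs used MIPE at 11 points (0.78 nM-46 µM) and NPC at 8 points (0.59 nM-46 µM); follow-ups used 11 points.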

[2] = qHTS of pediatric cancer cell lines to identify multiple opportunities for drug repurposing: Primary screen for Rh41 cells (AID 1347108); note: nearly all actives have a fitted effect of over 70% in size
Outline: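 Viability was measured as metabolically active cells after 48 hours of treatment, read by CellTiter-Glo luminescence. Compounds were tested at multiple final concentrations, giving concentration-response curves.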

[3] = qHTS of pediatric cancer cell lines to identify multiple opportunities for drug repurposing: Confirmatory screen for A673 cells (AID 1347110);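 note: cells exposed to compound for 48 h before the viability read; nearly all actives have a fitted effect of over 65% in size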
Outline: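 Forty-eight-hour viability assay. Follow-up compounds ran at 11-point dilutions; positive control bortezomib at 2.3 uM final, neutral control DMSO.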

[4] = qHTS of pediatric cancer cell lines to identify multiple opportunities for drug repurposing: Confirmatory screen for SK-N-MC cells (AID 1347111);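 note: cells exposed to compound for 48 h before the readout; nearly all actives have a fitted effect of over 70% in size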
Outline: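 Metabolically active cells were quantified by ATP-dependent luminescence (CellTiter-Glo, 15 min at room temperature) following 48 h treatment. Cells had been plated at 500-1,000 per well and settled for 5 h beforehand.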

[5] = qHTS of pediatric cancer cell lines to identify multiple opportunities for drug repurposing: Confirmatory screen for DAOY cells (AID 1347114); note: nearly all actives have a fitted effect of over 65% in size
Outline: (§2)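 Viability measured as metabolically active cells via CellTiter-Glo luminescence following 48 hours of compound exposure, 11-point dilutions in confirmatory testing. 500-1,000 cells/well plated 5 hours before dosing; controls were DMSO and 2.3 µM bortezomib.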

[6] = qHTS of pediatric cancer cell lines to identify multiple opportunities for drug repurposing: Confirmatory screen for TC32 cells (AID 1347118);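 note: cells exposed to compound for 48 h before the read; nearly all actives have a fitted effect of over 65% in size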
Outline: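 Measured quantity: luminescence from CellTiter-Glo, reflecting metabolically active TC32 cells following 48 h of compound. Curves came straight from multi-point titrations, with 8 or 11 points in primary and 11 in confirmatory screening.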

[7] = qHTS of pediatric cancer cell lines to identify multiple opportunities for drug repurposing: Confirmatory screen for MG 63 (6-TG R) cells (AID 1347119); note: nearly all actives have a fitted effect of over 55% in size
Outline: as §1

[8] = qHTS of pediatric cancer cell lines to identify multiple opportunities for drug repurposing: Confirmatory screen for control Hh wild type fibroblast cells (AID 1347121); note: nearly all actives have a fitted effect of over 70% in size
Outline: as §1

[9] = qHTS of pediatric cancer cell lines to identify multiple opportunities for drug repurposing: Confirmatory screen for U-2 OS cells (AID 1347122); note: nearly all actives have a fitted effect of over 65% in size
Outline: as §1

[10] = qHTS of pediatric cancer cell lines to identify multiple opportunities for drug repurposing: Confirmatory screen for Rh41 cells (AID 1347123);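 note: 48 h compound exposure; nearly all actives have a fitted effect of over 60% in size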
Outline: as §1

[11] = qHTS of pediatric cancer cell lines to identify multiple opportunities for drug repurposing: Confirmatory screen for RD cells (AID 1347124)
Outline: as §1

[12] = qHTS of pediatric cancer cell lines to identify multiple opportunities for drug repurposing: Confirmatory screen for Rh30 cells (AID 1347126); note: nearly all actives have a fitted effect of over 55% in size
Outline: as §1

[13] = qHTS of pediatric cancer cell lines to identify multiple opportunities for drug repurposing: Primary screen for control Hh wild type fibroblast cells (AID 1347106); note: nearly all actives have a fitted effect of over 55% in size
Outline: as §1

[14] = qHTS of pediatric cancer cell lines to identify multiple opportunities for drug repurposing: Confirmatory screen for NB1643 cells (AID 1347109); note: nearly all actives have a fitted effect of over 45% in size
Outline: as §1

[15] = qHTS of pediatric cancer cell lines to identify multiple opportunities for drug repurposing: Confirmatory screen for LAN-5 cells (AID 1347113); note: nearly all actives have a fitted effect of over 65% in size
Outline: as §1

[16] = qHTS of pediatric cancer cell lines to identify multiple opportunities for drug repurposing: Confirmatory screen for SJ-GBM2 cells (AID 1347116); note: nearly all actives have a fitted effect of over 60% in size
Outline: as §2

[17] = qHTS of pediatric cancer cell lines to identify multiple opportunities for drug repurposing: Confirmatory screen for BT-37 cells (AID 1347117); note: nearly all actives have a fitted effect of over 55% in size
Outline: as §1

[18] = qHTS of pediatric cancer cell lines to identify multiple opportunities for drug repurposing: Confirmatory screen for Rh18 cells (AID 1347125); note: nearly all actives have a fitted effect of over 55% in size
Outline: as §1

[19] = qHTS of pediatric cancer cell lines to identify multiple opportunities for drug repurposing: Confirmatory screen for BT-12 cells (AID 1347112); note: nearly all actives have a fitted effect of over 55% in size
Outline: as §1

[20] = qHTS of pediatric cancer cell lines to identify multiple opportunities for drug repurposing: Confirmatory screen for NB-EBc1 cells (AID 1347115);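 note: cells exposed to compound for 48 h before the viability read; nearly all actives have a fitted effect of over 45% in size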
Outline: as §1

Measured: Potency
Potency is the fitted concentration of half-maximal effect.

Cc1cc(Nc2cc(CN3CCOCC3)c3nc(C)c(Cc4ccc(Cl)cc4F)n3n2)n[nH]1
active: [1] 14800 nM | [2] 14800 nM

Cc1ccc(C(=O)Nc2ccc(CN3CCN(C)CC3)c(C(F)(F)F)c2)cc1C#Cc1cnc2cccnn12
inactive: [7] | [8]
active: [1] 14800 nM | [2] 9350 nM | [3] 4650 nM | [4] 3.3 nM | [5] 8270 nM | [6] 3.7 nM | [9] 2930 nM | [10] 585 nM | [11] 20800 nM | [12] 5220 nM

CC[C@@H]1C(=O)N(C)c2cnc(Nc3ccc(C(=O)NC4CCN(C)CC4)cc3OC)nc2N1C1CCCC1
active: [13] 23500 nM | [14] 3290 nM | [3] 36.9 nM | [4] 46.5 nM | [15] 5220 nM | [16] 1040 nM | [17] 131 nM | [6] 52.2 nM | [7] 92.8 nM | [8] 18500 nM | [11] 46.5 nM | [18] 18500 nM

Cc1c(NC(=O)OC[C@@H]2COCCN2)cn2ncnc(Nc3ccc4c(cnn4Cc4cccc(F)c4)c3)c12
active: [3] 18500 nM | [5] 20800 nM | [17] 18500 nM | [6] 26100 nM | [9] 20800 nM | [10] 16500 nM
inactive: [13] | [14] | [7] | [8] | [11]

CCN1CCN(Cc2ccc(-c3cc4c(N[C@H](C)c5ccccc5)ncnc4[nH]3)cc2)CC1
active: [14] 13500 nM | [3] 479 nM | [4] 851 nM | [19] 26900 nM | [15] 9550 nM | [5] 8510 nM | [16] 30200 nM | [17] 2690 nM | [6] 759 nM | [7] 13500 nM | [8] 42700 nM | [9] 12000 nM | [10] 1510 nM | [12] 15100 nM
inactive: [13]

CC1(C)O[C@@H]2C[C@@H]3[C@H]4C[C@@H](F)C5=CC(=O)C=C[C@]5(C)[C@@]4(F)[C@@H](O)C[C@]3(C)[C@]2(C(=O)CO)O1
inactive: [13] | [8] | [18] | [12]
active: [3] 92.8 nM | [4] 293 nM | [19] 73.7 nM | [5] 737 nM | [17] 82.7 nM | [6] 369 nM | [7] 2610 nM | [9] 1310 nM | [10] 585 nM

C[C@H]1C[C@@H]2[C@@H]([C@@H](O)C[C@@]3(C)[C@H]2CC[C@]3(O)C(=O)CO)[C@@]2(C)C=CC(=O)C=C12
inactive: [1] | [2]

Cc1cnc(-c2cnc(NCCNc3ccc(C#N)cn3)nc2-c2ccc(Cl)cc2Cl)[nH]1
active: [4] 11700 nM | [5] 16500 nM | [20] 14700 nM | [7] 737 nM
inactive: [13] | [14] | [15] | [16] | [17] | [8] | [9] | [12]

CCC(=C(c1ccccc1)c1ccc(OCCN(C)C)cc1)c1ccccc1
active: [4] 23300 nM | [6] 20800 nM
inactive: [13] | [20] | [16] | [8] | [10] | [12]

Nc1nc(Nc2ccc(S(N)(=O)=O)cc2)nn1C(=O)c1c(F)cccc1F
active: [2] 14800 nM
inactive: [1]

OCCCNc1cc(-c2ccnc(Nc3cccc(Cl)c3)n2)ccn1
active: [2] 235 nM | [14] 104 nM | [3] 92.8 nM | [4] 261 nM | [19] 329 nM | [16] 369 nM | [17] 261 nM | [6] 165 nM | [10] 52.2 nM | [12] 414 nM
inactive: [1] | [8]

Cc1cc(C(=O)N2CCN(c3cccc(Cl)c3)CC2)n(-c2ccccc2)n1
inactive: [1] | [8]
active: [2] 2350 nM | [3] 2330 nM | [4] 2610 nM | [5] 928 nM | [17] 5220 nM | [6] 2610 nM | [7] 1650 nM | [9] 3290 nM

CCNC(=O)Nc1ccc2ncc(Nc3ccc(C)cc3)nc2n1
not listed: [1] | [2] | [11] | [16] | [18]
inactive: all other assays above

CCn1nnc2c(N3CCOCC3)nc(-c3ccc(NC(=O)Nc4ccc(C(=O)N5CCN(C)CC5)cc4)cc3)nc21
active: [1] 7430 nM | [2] 93.5 nM | [14] 1850 nM | [3] 585 nM | [4] 657 nM | [15] 522 nM | [16] 737 nM | [17] 329 nM | [6] 293 nM | [7] 293 nM | [10] 522 nM | [11] 414 nM | [18] 1040 nM | [12] 928 nM
